High-throughput results deposited in PubChem by National Center for Advancing Translational Sciences (NCATS).
Rows were chosen to be rich in hits. Some 21% of all compounds tested hit in one or more screens of this group.
NS1 function inh: qHTS Assay for Inhibitors of Influenza NS1 Protein Function; Potency, µM (highest dose often 46.1 µM); hit rate 0.4% among 270,000; AID 2326, 2010; calls by dose curve; also: actives are rising curves; nearly all actives have a fitted effect of over 50% in size
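OD600 was taken as the measure of yeast growth restored by compound in an NS1-expressing S. cerevisiae strain. Cells had been washed out of glucose medium and diluted 1:100 into galactose -URA medium, pH 6.0.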
Cycloheximide cs: Cycloheximide Counterscreen for Small Molecule Inhibitors of Shiga Toxin; max response, %; hit rate 12% among 300,000; AID 2314, 2010; cell reporter, cycloheximide protein synthesis inhibition counterscreen; in the data active = max response mostly above about 13%, no sharp cut-off; inactive = mostly below about 14%; also: read at 38.3 µM for the half of the compounds with a filed dose
Pf growth 48h: Primary qHTS for delayed death inhibitors of the malarial parasite plastid, 48 hour incubation; Potency, µM (highest dose often 28.7 µM), hits mostly inhibitors; P. falciparum luciferase growth in erythrocytes, 48 h; AID 504832, 2011; hit rate 5.9% among 310,000
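First compound was added to culture medium, then infected red cells at 0.1% parasitemia and 2% hematocrit (final). After incubation at 37 C under 5% CO2, luciferase detection reagent was dispensed and light output recorded.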
Pf growth 96h: Primary qHTS for delayed death inhibitors of the malarial parasite plastid, 96 hour incubation; P. falciparum luciferase reporter growth, 96 h; Potency, µM (top dose mostly 28.7 µM), most hits filed as inhibitors; hit rate 6.9% among 320,000; AID 504834, 2011
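Delayed-death screen, second-generation endpoint: infected erythrocytes, 2% hematocrit, 0.05% parasitemia final; 96 hours at 37 C, 5% CO2; luciferase detection reagent; luminescence decrease equals reduced growth.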
Shiga toxin inh: A qHTS for Small Molecule Inhibitors of Shiga Toxin. Vero cells, Shiga toxin protein synthesis inhibition reporter. inhibition, % at 38.7 µM. hit rate 9.2% among 290,000. AID 2315, 2010; in the data active = inhibition mostly above about 28%, no sharp cut-off; inactive = mostly below about 43%
Hits are given with their value; - = inactive; ? = inconclusive; . = no result shown; [ ] = remark or other dose. Unless noted, calls follow the shape of the dose curve; as a rule, active = well fitted inhibition curve with a large enough effect; inconclusive = small, poorly fitted or top-dose-only effect, or another doubt; inactive = no such curve, though single readings can be large or run the other way.

SMILES	NS1 function inh	Cycloheximide cs	Pf growth 48h	Pf growth 96h	Shiga toxin inh
COc1ccccc1-n1c(SCC(=O)N2CCOCC2)nc(O)cc1=O	?	-	?	?	-
C[C@H](NC(=O)[C@@H]1Cc2ccccc2CN1)C(=O)Nc1ccc2c(c1)OCO2	-	30	-	-	-
CC1C(c2ccccc2)N(C)C(c2ccccc2)CC1(O)c1ccccc1 (stereo not given)	-	-	-	.	-
COC(=O)c1ccc(Cl)c(NS(=O)(=O)c2ccc3c(c2)OCCO3)c1	-	-	-	?	-
CC1(C)N=C(N)N=C(N)N1c1cccc(OCc2cccc(N)c2)c1	-	.	.	.	.
O=C(CCCSc1nc2ccccc2[nH]1)NCc1ccc(Cl)cc1	-	-	?	12µM	-
COc1cccc(/C=N/n2c(SC)nnc2-c2ccccc2)c1OC	-	-	-	-	-
CCCN1CNc2c(c(=O)[nH]c(=S)n2CCc2ccccc2)C1	.	-	-	?	-
O=C(c1cc2ccccc2o1)N(Cc1ccco1)Cc1cccs1	.	.	?	-	.
O=C1C(Cl)=C(NCCN2CCCCC2)C(=O)c2ccccc21	.	54	-	?	49
CN(C)/C=C/C(=O)c1ccc(Oc2ccccc2)cc1	-	34	-	-	83
CCN1C(=O)N(c2cccc3ccccc23)C(C)=CC1(C)C	-	-	-	?	-
N#CCSc1ccsc1C(=O)Nc1ccc(F)cc1	-	22	-	-	-
CCCCNS(=O)(=O)c1cc(-c2nn(C)c(=O)c3ccccc23)ccc1C	-	-	13µM	-	-
CC(=O)Nc1sc(N/N=C\c2ccco2)nc1-c1cccs1	-	12	?	?	-
Cc1cc(C)n2nc(C(=O)NNC(=O)c3ccc(Cl)cc3)nc2n1	-	31	-	-	34
CCN1CCc2c(sc(NC(=O)C3COc4ccccc4O3)c2C(N)=O)C1 (stereo not given)	-	19	-	-	-
O=Cc1sc(=O)n(Cc2cccc(C(=O)O)c2)c1Cl	-	-	-	-	-
CSCC[C@H](NC(=O)[C@@H]1Cc2ccccc2CN1)C(=O)Nc1ccc2c(c1)OCO2	-	48	9.3µM	?	-
COc1cccc(CNC(=O)CN(C)S(=O)(=O)c2ccc(Br)s2)c1	-	22.4	-	-	76.0
COCCOC(=O)c1[nH]c2c(c1C)C(=O)CC(c1ccc(F)cc1)C2 (stereo not given)	-	-	.	?	-
O=S(=O)(c1ccccc1)c1nc(-c2cccs2)oc1NCCCn1ccnc1	-	-	-	-	-
O=C(CCc1nnc(-c2ccsc2)o1)N1CCc2c(Cl)cccc2C1	-	30.2	-	-	104.4
CC1(C)CC(N=Cc2c(O)n(Cc3ccc4c(c3)OCO4)c(=O)c3ccccc23)CC(C)(C)N1	.	-	8.3µM	10µM	-
O=C1C(Cc2ccccc2)Nc2ncnc(N3CCc4ccccc4C3)c2N1Cc1ccc(Cl)cc1 (stereo not given)	.	.	15µM	6.6µM	.
SMILES	NS1 function inh	Cycloheximide cs	Pf growth 48h	Pf growth 96h	Shiga toxin inh
COC(=O)Cn1nnc(N2CCOCC2)n1	-	40	-	-	-
COc1ccc(-n2c(-c3ccc(Cl)cc3)c[n+]3c2CCCCC3)cc1	-	-	1µM	0.47µM	-
Cc1cccc(-n2ncc3c(N4CC(C)CC(C)C4)ncnc32)c1 (stereo not given)	-	39	.	-	80
O=C(CSc1nccc(=O)[nH]1)Nc1ccc(N2CCOCC2)cc1	-	-	-	?	-
CC(=O)N(C)Cc1ccc(C(=O)CCl)cc1	.	26	-	-	-
CCn1ncc(C2=NOC(C(=O)Nc3cc(OC)c(Cl)cc3OC)C2)c1C (stereo not given)	-	-	-	?	-
O=Cc1ccc(OC(=O)/C=C/c2ccccc2)cc1	-	34.5	?	-	24.7
O=C(CCS(=O)(=O)c1ccc(Cl)cc1)N1CCN(S(=O)(=O)c2cccs2)CC1	-	-	-	-[5.75 µM]	-
O=C(Cc1cccs1)Nc1ccc(-c2nc3ccccc3[nH]2)cc1	-	36.7	-	?	131.4
CCCCn1c(N)c(N(CCOC)C(=O)c2ccc3c(c2)C(=O)N(c2ccccc2C)C3=O)c(=O)[nH]c1=O	.	.	-	-	.
